Records with an inconclusive call do not appear. Activity calls are given as the source filed them. Rule for the calls: active = hit-call score of the fitted dose curve at least 0.9, where 1 is the maximum; inconclusive = response in the unintended direction; inactive = score below 0.9.
Biological target: human Vitamin D Receptor (VDR), VDR (gene 7421) (UniProt P11473)
Assay: ATG_VDR_TRANS: Attagene TRANS-FACTORIAL HepG2 Assay for human Vitamin D Receptor (VDR) (AID 2283022)
In short: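 Transactivation by an exogenous VDR-Gal4 chimera in transiently transfected HepG2 cells was measured as reporter transcript level 24 hours after chemical treatment. RT-PCR products were analysed by capillary electrophoresis and fitted in the positive direction relative to DMSO.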

Chain of human Vitamin D Receptor (VDR), VDR (gene 7421) (P11473 whole entry, looked up): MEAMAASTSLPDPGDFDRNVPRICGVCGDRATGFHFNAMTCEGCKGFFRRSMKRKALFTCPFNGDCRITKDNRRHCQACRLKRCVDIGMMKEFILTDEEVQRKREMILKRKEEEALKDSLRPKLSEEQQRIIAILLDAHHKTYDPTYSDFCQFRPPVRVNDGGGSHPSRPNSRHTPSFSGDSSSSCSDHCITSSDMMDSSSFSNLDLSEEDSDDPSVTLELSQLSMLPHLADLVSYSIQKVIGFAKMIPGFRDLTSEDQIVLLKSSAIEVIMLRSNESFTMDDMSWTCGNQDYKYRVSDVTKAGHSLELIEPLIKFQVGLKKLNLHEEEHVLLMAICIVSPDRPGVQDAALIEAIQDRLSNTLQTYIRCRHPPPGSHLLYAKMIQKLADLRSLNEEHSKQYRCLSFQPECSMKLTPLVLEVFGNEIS

outcome, inactive:
COS(=O)(=O)O
OCC#CCO
COc1cc(C(C)C)ccc1C
CCCCCCCCC=CCCCCCCCC1=NCCN1CCO
CC(=O)O[C@@H]1C[C@@H]2CC[C@@]1(C)C2(C)C
C=C1C[C@]23C[C@@]1(O)CC[C@H]2[C@@]12C=C[C@H](O)[C@@](C)(C(=O)O1)[C@H]2[C@@H]3C(=O)O
CCCCCCCCCC(C)C=O (stereo not drawn)
CCc1ccc(O)cc1
CCCC(O)C(O)CO (stereo not drawn)
CCCCC(CC)COC(C)=O (stereo not drawn)
C[C@H](CCC(=O)NCC(=O)O)[C@H]1CC[C@H]2[C@@H]3[C@H](O)C[C@@H]4C[C@H](O)CC[C@]4(C)[C@H]3C[C@H](O)[C@]12C
CCCC(=O)OC(C)(C)Cc1ccccc1
CC(C)=CCCC(C)CCOC=O (stereo not drawn)
CCCC1O[C@@H]2C[C@H]3[C@@H]4CCC5=CC(=O)C=C[C@]5(C)[C@H]4[C@@H](O)C[C@]3(C)[C@]2(C(=O)CO)O1 (stereo partly drawn)
COC(=O)c1ccc(C)cc1C1=NC(C)(C(C)C)C(=O)N1 (stereo not drawn) (tested in a mixture with another compound)
O=C(c1ccccc1)C(O)c1ccccc1 (stereo not drawn)
CCOC(=O)CCc1ccccc1
O=C(Nc1ccc2c(c1)Cc1ccccc1-2)C(F)(F)F
[Cl][Au]([Cl])[Cl]
CCC1(c2ccccc2)C(=O)NCNC1=O
CC1C2CC(CC2C2CCCC(O)C2)C1(C)C (stereo not drawn)
C[C@H]1O[C@@H](O[C@H]2[C@@H](O)C[C@H](O[C@H]3[C@@H](O)C[C@H](O[C@H]4CC[C@@]5(C)[C@H](CC[C@@H]6[C@@H]5C[C@@H](O)[C@]5(C)[C@@H](C7=CC(=O)OC7)CC[C@]65O)C4)O[C@@H]3C)O[C@@H]2C)C[C@H](O)[C@@H]1O
NC1CCCCC1N (stereo not drawn)
COc1ccc(N)c([N+](=O)[O-])c1
O=C(CS)OCCOC(=O)CS
Brc1ccc(Br)c(Br)c1
C=C(C)C(=O)OCCOC1CC2CC1C1C=CCC21 (stereo not drawn)
COC(=O)c1ccc(OC)cc1
CC(=O)O[C@@H]1CC2CCC1(C)C2(C)C (stereo partly drawn)
COc1ccc(N=Nc2cc(C)c(N=Nc3ccc(S(=O)(=O)O)cc3)cc2OC)cc1
Cc1c(Cl)cccc1[N+](=O)[O-]
Nc1ccc(Cl)c([N+](=O)[O-])c1
O=C(CC(=O)c1ccccc1)c1ccccc1

Reference: PubChem BioAssay (EPA / NIEHS)
